Measured values from publication PMC5540273 (PLoS ONE, 2017).

system: T1, VPS34; details: concentration: 1 μM, replicates: in singlicate; n = 1
T1 construct: gene PIK3C3
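Note: KINOMEscan kinase panel screen.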

In order of falling “%Inh” value:
1. Cc1nn2c(=O)cc(N3CCOCC3)nc2n1Cc1cccc(Cl)c1Cl [GSK2342769]  95.4%
2. O=c1cc(N2CCOCC2)nc2n(Cc3ccc(F)c(Cl)c3)ccn12 [GSK2297099]  95.2%
3. Cc1cccc(-c2nc(Nc3ccc4c(cnn4C)c3)c3ccccc3n2)n1 [GW876731]  56%
4. COc1cccc(-n2cnc3c(N)ncnc32)c1 [SKF-97416]  45%
5. COc1cc2nccc(Nc3cccc(Oc4ccccc4)c3)c2cc1OC.Cl [GW284543]  35%
6. Cl.NS(=O)(=O)c1cccc(Nc2cc(-c3ccc(F)cc3)n[nH]2)c1 [GW824645]  29%
7. CCS(=O)(=O)c1ccc(OC)c(Nc2ncc(-c3ccc(F)cc3)o2)c1.Cl [GW591947]  21%
8. CCC(=O)c1c(-c2ccccc2)c2cc(Cl)ccc2c(=O)n1Cc1cc(C(=O)NC2CC2)n(C)n1  20%
9. O=C1NC(=O)C(c2ccccc2)=C1Nc1cccc(O)c1 [SB-390534]  19%
10. CCS(=O)c1ccc(-c2coc3ccc(-c4nnc(C)o4)cc23)cc1 (stereo not drawn)  15%
11. CCC(=O)c1c(-c2ccccc2)c2cc(Cl)ccc2c(=O)n1Cc1ccc(C(=O)O)cc1  7%
12. Nc1ncnc2c1ncn2-c1cccc(F)c1 [SKF-97560]  4%
13. COc1cc2ncn(-c3cc(OCCCc4ccccc4)c(C(N)=O)s3)c2cc1OC [GSK205189]  0%
14. CN1C(=O)C(Nc2cc(Cl)c(O)c(Cl)c2)=C(c2ccc(Cl)cc2)C1=O [SB-404321]  0%
15. O=C(Nc1n[nH]c2nc(-c3ccccc3)c(Cl)cc12)C1CC1 [SB-734909]  0%
16. Cc1cc(Nc2nc(-c3cccc(C)n3)nc3ccccc23)ccn1 [GW872411]  0%
17. Nc1n[nH]c2nnc(-c3ccccc3)c(-c3ccccc3)c12 [GW554060]  0%
18. Cl.c1ccc(Cn2cnc3cc(Nc4ncnc5ccccc45)ccc32)cc1 [GW272142]  0%
19. COc1cc2nccc(Nc3ccc(OCc4ccc(NC(C)=O)cc4)cc3)c2cc1OC.Cl [GW440135]  0%
20. Cc1cccc(-c2cc(-c3c[nH]nc3-c3ccccn3)ccn2)c1 [GW679395]  0%
21. CCC(=O)c1c(-c2ccccc2)c2cc(Cl)ccc2c(=O)n1Cc1cc(S(C)(=O)=O)n(CC(N)=O)n1  0%
22. CCCC(=O)Nc1n[nH]c2ncc(-c3cccc4ccccc34)cc12 [SB-642057]  0%
23. Cc1nc(N(C)[C@H]2CN(C(=O)CC#N)CC[C@H]2C)c2cc[nH]c2n1  0%

system: VRK2; details: concentration: 1 μM, replicates: in singlicate; n = 1

In order of falling “%Inh” value:
1. CN1C(=O)C(Nc2cc(Cl)c(O)c(Cl)c2)=C(c2ccc(Cl)cc2)C1=O [SB-404321]  90.3%
2. FC(F)(F)c1ccc(-c2ncn(CCCN3CCOCC3)c2-c2ccncc2)cc1 [SB-217780]  42%
3. COc1cc(Nc2nccc(N3CCC(NC(=O)C4COc5ccccc5O4)C3)n2)cc(OC)c1OC (stereo not drawn) [GSK1379761]  41%
4. Cc1cc(Nc2nc(-c3cccc(C)n3)nc3ccccc23)ccn1 [GW872411]  40%
5. Nc1nc(-c2ccccc2F)c(-c2ccnc3ccccc23)s1 [GW560459]  37%
6. COc1cc2nccc(Nc3ccc(OCc4ccc(NC(C)=O)cc4)cc3)c2cc1OC.Cl [GW440135]  35%
7. COc1ccc(CNC(=O)NC2CCN(c3ccnc(Nc4ccc(F)cc4)n3)C2)cc1 (stereo not drawn) [GSK1379706]  33%
8. Nc1ncnc2c1ncn2-c1cccc(F)c1 [SKF-97560]  29%
9. Cc1cccc(-c2cc(-c3c[nH]nc3-c3ccccn3)ccn2)c1 [GW679395]  26%
10. COc1cc2ncn(-c3cc(OCc4ccncc4Br)c(C(N)=O)s3)c2cc1OC [GW854278]  24%
11. Cl.NS(=O)(=O)c1cccc(Nc2cc(-c3ccc(F)cc3)n[nH]2)c1 [GW824645]  18%
12. Nc1n[nH]c2nnc(-c3ccccc3)c(-c3ccccc3)c12 [GW554060]  18%
13. Cc1cccc(-c2nc(Nc3ccc4c(cnn4C)c3)c3ccccc3n2)n1 [GW876731]  15%
14. CCn1c(-c2ccoc2)nc2cnccc21 [SB-733887]  8%
15. COc1cccc(-n2cnc3c(N)ncnc32)c1 [SKF-97416]  8%
16. CCS(=O)c1ccc(-c2coc3ccc(-c4nnc(C)o4)cc23)cc1 (stereo not drawn)  2%
17. Cc1c(Cn2c(C)nn3c(=O)cc(N4CCO[C@H](C)C4)nc23)cccc1C(F)(F)F [GSK2373690]  0%
18. COc1ccc(-n2cnc3c(N)ncnc32)cc1 [SKF-97236]  0%
19. O=C(Nc1n[nH]c2cc(-c3ccccc3F)ccc12)C1CC1 [SB-733371]  0%
20. Cc1nnc(-c2ccc3ncn(-c4ccc(S(C)=O)cc4)c3c2)o1 (stereo not drawn)  0%
21. CCC(=O)c1c(-c2ccccc2)c2cc(Cl)ccc2c(=O)n1Cc1cc(S(C)(=O)=O)n(CC(F)F)n1  0%
22. COC(=O)c1c(-c2ccccc2)c2cc(C)ccc2c(=O)n1Cc1ccccc1  0%
23. COc1ccc(-c2coc3ccc(-c4nnc(SCc5cccc(C#N)c5)o4)cc23)cc1  0%
24. Cc1ccc(-c2ccc3c(ccc4sc5c(c43)NC[C@@H](C)N=C5N(C)C)n2)cn1  0%
25. O=c1cc(N2CCOCC2)nc2n(Cc3ccc(F)c(Cl)c3)ccn12 [GSK2297099]  0%
26. COc1cc2ncn(-c3cc(OCCCc4ccccc4)c(C(N)=O)s3)c2cc1OC [GSK205189]  0%
27. CCC(=O)c1c(-c2ccccc2)c2cc(Cl)ccc2c(=O)n1Cc1cc(C(=O)NC2CC2)n(C)n1  0%
28. O=C1NC(=O)C(c2ccccc2)=C1Nc1cccc(O)c1 [SB-390534]  0%
29. COc1cc2nccc(Nc3cccc(Oc4ccccc4)c3)c2cc1OC.Cl [GW284543]  0%
30. Cc1nn2c(=O)cc(N3CCOCC3)nc2n1Cc1cccc(Cl)c1Cl [GSK2342769]  0%
31. O=C(Nc1n[nH]c2nc(-c3ccccc3)c(Cl)cc12)C1CC1 [SB-734909]  0%
32. CCC(=O)c1c(-c2ccccc2)c2cc(Cl)ccc2c(=O)n1Cc1ccc(C(=O)O)cc1  0%
33. Cl.c1ccc(Cn2cnc3cc(Nc4ncnc5ccccc45)ccc32)cc1 [GW272142]  0%
34. CCS(=O)(=O)c1ccc(OC)c(Nc2ncc(-c3ccc(F)cc3)o2)c1.Cl [GW591947]  0%
35. CCC(=O)c1c(-c2ccccc2)c2cc(Cl)ccc2c(=O)n1Cc1cc(S(C)(=O)=O)n(CC(N)=O)n1  0%
36. CCCC(=O)Nc1n[nH]c2ncc(-c3cccc4ccccc34)cc12 [SB-642057]  0%
37. Cc1nc(N(C)[C@H]2CN(C(=O)CC#N)CC[C@H]2C)c2cc[nH]c2n1  0%
